Holding throughout (set-up): scale not given: direction of the effect not stated beside the values
The target of assay [1] is Protein translocase subunit SecA (Escherichia coli (strain K12)) (UniProt P10408). As to the kind of experiment: Assay to Identify E. coli SecA ATPase Inhibitors. Format: functional. Conditions: 30 µM.
Assay [2] concerns the target T1, Ubiquitin-activating enzyme e1, putative (Leishmania donovani (strain BPK282A1)) (UniProt E9BSI1).
T1 sequence (whole entry): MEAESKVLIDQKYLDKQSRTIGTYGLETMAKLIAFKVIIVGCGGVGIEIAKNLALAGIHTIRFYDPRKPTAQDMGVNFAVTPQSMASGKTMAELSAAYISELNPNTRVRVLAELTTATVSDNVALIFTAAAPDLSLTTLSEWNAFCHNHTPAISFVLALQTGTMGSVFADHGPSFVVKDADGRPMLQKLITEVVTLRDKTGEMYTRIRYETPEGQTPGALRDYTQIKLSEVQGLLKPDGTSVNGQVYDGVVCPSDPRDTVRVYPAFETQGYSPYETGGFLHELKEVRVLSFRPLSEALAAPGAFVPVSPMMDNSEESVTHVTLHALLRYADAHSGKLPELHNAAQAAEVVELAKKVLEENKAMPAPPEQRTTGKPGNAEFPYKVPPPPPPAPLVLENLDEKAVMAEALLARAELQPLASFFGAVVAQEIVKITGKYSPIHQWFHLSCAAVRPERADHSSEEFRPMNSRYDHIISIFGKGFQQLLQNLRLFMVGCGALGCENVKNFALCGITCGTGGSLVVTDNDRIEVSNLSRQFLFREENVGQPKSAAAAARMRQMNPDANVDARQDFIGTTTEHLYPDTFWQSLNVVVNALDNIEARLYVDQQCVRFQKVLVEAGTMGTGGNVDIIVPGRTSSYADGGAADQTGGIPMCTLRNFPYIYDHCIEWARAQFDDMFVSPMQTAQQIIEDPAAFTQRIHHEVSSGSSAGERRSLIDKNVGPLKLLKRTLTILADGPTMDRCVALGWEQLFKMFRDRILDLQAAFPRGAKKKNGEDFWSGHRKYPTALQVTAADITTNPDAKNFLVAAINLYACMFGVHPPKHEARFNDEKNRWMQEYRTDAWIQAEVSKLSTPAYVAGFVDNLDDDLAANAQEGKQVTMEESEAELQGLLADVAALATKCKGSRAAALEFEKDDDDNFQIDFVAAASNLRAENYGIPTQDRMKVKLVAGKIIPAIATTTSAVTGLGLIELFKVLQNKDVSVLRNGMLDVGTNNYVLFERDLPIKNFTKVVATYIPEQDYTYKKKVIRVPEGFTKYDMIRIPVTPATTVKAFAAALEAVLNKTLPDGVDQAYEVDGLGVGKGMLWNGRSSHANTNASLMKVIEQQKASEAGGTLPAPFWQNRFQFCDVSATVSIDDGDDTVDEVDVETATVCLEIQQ
As to the kind of experiment: Leishmania donovani Ubiquitin Activating Enzyme (LdE1). Format: functional. The following applies: 30 µM.

Assay [3] addresses T2, Aspartate--tRNA(Asp/Asn) ligase (Mycobacterium tuberculosis (strain ATCC 25618 / H37Rv)) (UniProt P9WFW3).
T2 sequence (whole entry): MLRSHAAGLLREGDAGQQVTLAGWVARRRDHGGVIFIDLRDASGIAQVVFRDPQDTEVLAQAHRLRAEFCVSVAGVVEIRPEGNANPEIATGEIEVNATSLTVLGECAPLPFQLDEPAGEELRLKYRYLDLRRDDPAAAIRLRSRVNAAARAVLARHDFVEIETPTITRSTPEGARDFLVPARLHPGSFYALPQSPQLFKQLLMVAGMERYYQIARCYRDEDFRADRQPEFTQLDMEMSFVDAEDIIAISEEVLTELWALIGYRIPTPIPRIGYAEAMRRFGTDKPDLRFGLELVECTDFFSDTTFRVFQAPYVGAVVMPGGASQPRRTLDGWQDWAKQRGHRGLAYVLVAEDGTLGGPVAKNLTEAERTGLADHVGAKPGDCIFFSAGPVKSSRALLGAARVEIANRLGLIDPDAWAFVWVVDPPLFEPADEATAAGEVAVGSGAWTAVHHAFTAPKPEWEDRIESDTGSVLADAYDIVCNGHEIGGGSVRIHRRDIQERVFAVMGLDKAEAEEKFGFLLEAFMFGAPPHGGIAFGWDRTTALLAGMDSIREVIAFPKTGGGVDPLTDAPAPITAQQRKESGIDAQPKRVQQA
Put plainly: Assay for Asp RNA synthetase-1 from Mycobacterium tuberculosis. Format: functional. Conditions: 30 µM.

Assay [4] deals with AMP-activated protein kinase, AMPK (Homo sapiens) (UniProt P54646+O43741+P54619+Q9UGJ0+Q9Y478+Q13131+Q9UGI9). Put plainly: AMP-dependent Kinase enzyme assay. An in vitro enzyme assay that detects ADP turnover that is directly proportional to AMPK activity. This uses naive AMPK that is activated during the assay with MK-8722. Format: functional. Conditions: 30 µM.
In assay [5] the target is Sialic acid-binding Ig-like lectin 9 (Homo sapiens) (UniProt Q9Y336). Put plainly: Hs-Siglec9 ALPHAscreen SOP 20170721. The following applies: 10 µM. Background: In Alpha technology, singlet oxygen from a donor bead excites a nearby acceptor bead.
In a further assay the test system is Trypanosoma cruzi. As to the kind of experiment: Trypanosoma cruzi phosphomannomutase and mannose-1-phosphate guanylyltransferase assay. Format: functional. The following applies: 10 µM.
Assay [6] concerns the target T3, Arginase-2, mitochondrial (Homo sapiens) (UniProt P78540).
T3 sequence (whole entry): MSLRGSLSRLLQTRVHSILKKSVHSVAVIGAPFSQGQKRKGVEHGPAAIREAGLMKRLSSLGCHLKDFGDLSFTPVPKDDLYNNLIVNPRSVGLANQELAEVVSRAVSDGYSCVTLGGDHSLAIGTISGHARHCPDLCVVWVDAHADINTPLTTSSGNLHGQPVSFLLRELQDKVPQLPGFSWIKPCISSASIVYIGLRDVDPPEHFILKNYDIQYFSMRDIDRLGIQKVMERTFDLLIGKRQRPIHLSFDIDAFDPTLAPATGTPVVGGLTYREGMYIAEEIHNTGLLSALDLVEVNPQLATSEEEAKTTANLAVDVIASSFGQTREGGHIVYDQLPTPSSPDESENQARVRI
Put plainly: in vitro enzyme assay to detect the production of urea directly proportional to the activity of Arginase II. Further: in the data most compounds retested in dose-response had high values. Format: functional. Conditions: 33.3 µM.

In assay [7] the target is T4, Proteasome subunit beta (Trypanosoma cruzi) (UniProt O96673).
T4 sequence (whole entry): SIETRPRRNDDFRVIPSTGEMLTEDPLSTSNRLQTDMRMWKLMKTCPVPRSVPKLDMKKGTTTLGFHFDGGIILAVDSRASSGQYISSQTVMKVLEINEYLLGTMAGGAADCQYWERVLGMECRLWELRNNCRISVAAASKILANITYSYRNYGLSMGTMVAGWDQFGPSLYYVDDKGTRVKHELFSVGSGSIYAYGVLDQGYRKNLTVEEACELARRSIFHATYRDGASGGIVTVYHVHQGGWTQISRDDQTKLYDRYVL
Put plainly: Trypanosoma cruzi proteasome chymotrypsin-like activity (TcProtChymo) assay. Further: in the data most compounds retested in dose-response had high values. Format: functional. The following applies: 9.37 µM.

Another assay is filed under the species Homo sapiens. As to the kind of experiment: To identify inhibition of the IFN signalling (Jak-Stat) pathway via expression of an eGFP reporter gene under the control of an IFN-stimulated response element (ISRE) containing MxA promoter. The following applies: 30 µM. Format: functional.
Assay [8] has as its target Shiga toxin 2 (Escherichia coli O157:H7) (UniProt P09385+P09386). Put plainly: E. coli 0.157:H7 Shiga Toxin SOP - stx2 screening assay. Conditions: 30 µM. Format: functional.
Assay [9] deals with T5, Tyrosyl-tRNA synthetase, putative (Trypanosoma cruzi (strain CL Brener)) (UniProt Q4DSP6).
T5 sequence (whole entry): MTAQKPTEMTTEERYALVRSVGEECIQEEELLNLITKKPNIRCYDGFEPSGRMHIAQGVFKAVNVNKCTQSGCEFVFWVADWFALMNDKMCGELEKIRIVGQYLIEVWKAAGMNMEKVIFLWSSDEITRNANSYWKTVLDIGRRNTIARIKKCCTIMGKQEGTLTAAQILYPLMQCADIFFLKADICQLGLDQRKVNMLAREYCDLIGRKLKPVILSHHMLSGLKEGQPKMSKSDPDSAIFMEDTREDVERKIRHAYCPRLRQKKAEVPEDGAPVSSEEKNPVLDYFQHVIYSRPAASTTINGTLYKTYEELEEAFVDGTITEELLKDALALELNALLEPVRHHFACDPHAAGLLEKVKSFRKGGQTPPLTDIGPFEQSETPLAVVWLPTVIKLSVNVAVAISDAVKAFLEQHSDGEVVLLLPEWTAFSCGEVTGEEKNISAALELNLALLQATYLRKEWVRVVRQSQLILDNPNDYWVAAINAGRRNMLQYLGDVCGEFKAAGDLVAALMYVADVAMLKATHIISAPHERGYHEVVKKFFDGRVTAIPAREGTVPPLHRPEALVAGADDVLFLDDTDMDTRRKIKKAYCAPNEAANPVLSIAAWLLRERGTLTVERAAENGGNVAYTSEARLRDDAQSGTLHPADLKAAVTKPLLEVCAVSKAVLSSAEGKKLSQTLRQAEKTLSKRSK
Put plainly: Trypanosoma cruzi tyrosyl tRNA synthetase (TcYRS) _High Tyrosine SOP. Further: in the data most compounds retested in dose-response had high values. Format: functional. The following applies: 30 µM.

Assay [10] has as its target T5, Tyrosyl-tRNA synthetase, putative (Trypanosoma cruzi (strain CL Brener)). Put plainly: Trypanosoma cruzi tyrosyl tRNA synthetase (TcYRS) SOP. Conditions: 30 µM. Format: functional.
Assay [11] addresses Chromo domain-containing protein 1 (Saccharomyces cerevisiae (strain ATCC 204508 / S288c) (Baker's yeast)) (UniProt P32657). Put plainly: ScCHD-1 Enzyme Inhibition Assay. Further: in the data most compounds retested in dose-response had high values. Format: functional. The following applies: 30 µM.

For some of these results: Measured potencies and affinities stand elsewhere.

Sequence of Sialic acid-binding Ig-like lectin 9 (Homo sapiens) (Q9Y336 whole entry): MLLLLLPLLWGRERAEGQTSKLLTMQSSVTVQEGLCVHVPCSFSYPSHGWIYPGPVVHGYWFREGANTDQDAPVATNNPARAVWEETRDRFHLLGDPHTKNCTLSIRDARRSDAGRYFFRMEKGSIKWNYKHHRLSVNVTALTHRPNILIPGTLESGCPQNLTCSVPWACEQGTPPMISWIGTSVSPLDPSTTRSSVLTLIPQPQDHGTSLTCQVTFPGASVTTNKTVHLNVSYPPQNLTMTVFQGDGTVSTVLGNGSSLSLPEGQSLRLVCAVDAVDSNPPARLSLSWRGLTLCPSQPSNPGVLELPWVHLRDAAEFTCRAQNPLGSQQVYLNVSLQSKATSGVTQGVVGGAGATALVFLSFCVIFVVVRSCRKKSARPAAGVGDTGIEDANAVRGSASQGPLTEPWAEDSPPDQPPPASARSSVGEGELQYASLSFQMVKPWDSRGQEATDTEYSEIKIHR
Sequence of Protein translocase subunit SecA (Escherichia coli (strain K12)) (P10408 whole entry): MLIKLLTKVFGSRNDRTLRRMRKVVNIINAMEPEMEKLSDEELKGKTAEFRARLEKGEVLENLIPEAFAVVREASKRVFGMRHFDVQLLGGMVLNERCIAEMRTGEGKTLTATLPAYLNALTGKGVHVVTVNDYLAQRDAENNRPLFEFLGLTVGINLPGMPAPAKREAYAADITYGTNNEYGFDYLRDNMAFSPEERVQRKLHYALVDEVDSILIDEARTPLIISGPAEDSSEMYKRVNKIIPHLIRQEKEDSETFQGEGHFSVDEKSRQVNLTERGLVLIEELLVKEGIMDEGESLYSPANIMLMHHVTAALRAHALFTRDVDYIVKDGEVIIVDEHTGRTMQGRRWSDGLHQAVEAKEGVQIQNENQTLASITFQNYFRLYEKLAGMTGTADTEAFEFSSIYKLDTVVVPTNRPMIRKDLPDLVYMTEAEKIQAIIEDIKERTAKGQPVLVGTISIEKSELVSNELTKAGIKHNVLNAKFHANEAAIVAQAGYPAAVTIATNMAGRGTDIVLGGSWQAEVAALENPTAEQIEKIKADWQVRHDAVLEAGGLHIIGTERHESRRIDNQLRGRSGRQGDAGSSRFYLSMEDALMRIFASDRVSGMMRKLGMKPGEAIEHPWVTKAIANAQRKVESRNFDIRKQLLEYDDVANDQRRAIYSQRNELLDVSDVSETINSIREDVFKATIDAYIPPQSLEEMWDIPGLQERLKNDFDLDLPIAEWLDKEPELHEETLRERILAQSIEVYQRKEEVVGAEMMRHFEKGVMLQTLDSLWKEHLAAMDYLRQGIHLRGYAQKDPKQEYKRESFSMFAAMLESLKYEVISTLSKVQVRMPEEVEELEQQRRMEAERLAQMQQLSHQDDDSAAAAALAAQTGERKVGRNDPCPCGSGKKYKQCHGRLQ
Sequence of Chromo domain-containing protein 1 (Saccharomyces cerevisiae (strain ATCC 204508 / S288c) (Baker's yeast)) (P32657 whole entry, the tested form may be a part): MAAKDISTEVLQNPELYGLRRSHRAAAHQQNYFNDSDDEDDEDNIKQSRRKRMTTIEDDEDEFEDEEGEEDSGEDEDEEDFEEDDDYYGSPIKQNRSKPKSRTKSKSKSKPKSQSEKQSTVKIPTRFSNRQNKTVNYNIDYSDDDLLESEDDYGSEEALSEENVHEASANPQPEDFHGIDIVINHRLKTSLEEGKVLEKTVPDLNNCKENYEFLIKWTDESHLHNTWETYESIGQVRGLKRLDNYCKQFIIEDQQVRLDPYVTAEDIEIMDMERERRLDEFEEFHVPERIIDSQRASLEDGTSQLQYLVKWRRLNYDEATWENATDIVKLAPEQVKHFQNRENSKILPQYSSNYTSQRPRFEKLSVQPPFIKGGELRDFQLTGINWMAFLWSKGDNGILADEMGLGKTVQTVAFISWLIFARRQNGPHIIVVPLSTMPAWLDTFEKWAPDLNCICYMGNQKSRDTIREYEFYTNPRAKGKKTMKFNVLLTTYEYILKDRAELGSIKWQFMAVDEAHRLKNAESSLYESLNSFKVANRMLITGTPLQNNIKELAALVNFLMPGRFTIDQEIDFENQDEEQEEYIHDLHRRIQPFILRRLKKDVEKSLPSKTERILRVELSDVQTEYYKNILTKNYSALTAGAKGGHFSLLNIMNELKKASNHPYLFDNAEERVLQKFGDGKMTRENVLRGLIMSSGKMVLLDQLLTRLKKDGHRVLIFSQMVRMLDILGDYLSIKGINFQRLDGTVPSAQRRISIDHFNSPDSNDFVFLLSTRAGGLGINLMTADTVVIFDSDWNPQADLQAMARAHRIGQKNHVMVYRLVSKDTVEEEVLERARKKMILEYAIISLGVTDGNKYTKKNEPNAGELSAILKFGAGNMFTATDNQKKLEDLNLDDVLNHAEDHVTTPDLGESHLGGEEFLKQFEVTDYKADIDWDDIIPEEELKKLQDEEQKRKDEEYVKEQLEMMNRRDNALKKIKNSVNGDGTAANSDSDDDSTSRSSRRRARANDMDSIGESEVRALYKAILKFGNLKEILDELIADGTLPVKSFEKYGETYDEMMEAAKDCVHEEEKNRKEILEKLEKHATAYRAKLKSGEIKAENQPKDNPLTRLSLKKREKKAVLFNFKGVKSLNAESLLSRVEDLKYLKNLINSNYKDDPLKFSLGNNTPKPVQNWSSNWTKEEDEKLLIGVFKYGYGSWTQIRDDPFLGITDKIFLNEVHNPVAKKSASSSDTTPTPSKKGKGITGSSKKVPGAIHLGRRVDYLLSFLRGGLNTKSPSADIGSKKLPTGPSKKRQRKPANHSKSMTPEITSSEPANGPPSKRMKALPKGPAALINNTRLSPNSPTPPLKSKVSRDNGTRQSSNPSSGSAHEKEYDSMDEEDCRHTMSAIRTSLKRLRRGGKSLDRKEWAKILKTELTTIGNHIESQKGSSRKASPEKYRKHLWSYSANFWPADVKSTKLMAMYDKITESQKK

With `Cc1nnc(N2CCCC3(CN(Cc4ccncc4)CCO3)C2)o1` (configuration not stated), the Percent Effect was 3.96% in [1]; 5.48% in assay [2]; -2.96% in assay [3]; 0.217% in assay [4]; 8.21% in [5]; -4.76% in the assay with Trypanosoma cruzi. For the same compound, the Percent Effect in assay [6] is -2%; in [7] it was 20.3%; in the assay filed under Homo sapiens, 6.92%; in [8] it was -16.9%; in assay [9], 4.17%; in [10] it was 16.1%. Besides, in assay [11], the Percent Effect stood at 0.771%.

For the compound `O=C(CN1CCN(C(=O)Cc2ccc3c(c2)OCCO3)CC1)NC1CC1`, the Percent Effect in [1] is -0.996%; in assay [2], 18.2%; in assay [3], 3.1%; in assay [4], 0.741%; in assay [5], 0.674%; in the assay on Trypanosoma cruzi, 2.06%. Further, the Percent Effect was -2.13% in assay [6]; 11.8% in assay [7]; -0.0292% in the assay listed under Homo sapiens; -19.4% in assay [8]; 6.8% in assay [9]; 12.2% in [10]. For the same compound, in assay [11], the Percent Effect is -6.48%.

In the case of `CCN(Cc1cccnc1)CC1CCCO1` (configuration not stated), the Percent Effect was -3.64% in assay [1]; 0% in [2]; 6.87% in assay [3]; -3.71% in [4]; -1.05% in assay [5]; -5.88% in the assay on Trypanosoma cruzi. The Percent Effect is -6.82% in assay [6]; 1.77% in assay [7]; 3.09% in the assay filed under Homo sapiens; -16.3% in [8]; 2.15% in assay [9]; 2.5% in assay [10]. The Percent Effect in assay [11] is -3.4%.

For the compound `CN(C)c1nccc(N2CCO[C@H]3CN(Cc4ccsc4)C[C@H]32)n1`, the Percent Effect was -0.682% in assay [1]; 8.22% in [2]; -1.5% in [3]; 2.33% in assay [4]; 8.35% in assay [5]; 1.59% with Trypanosoma cruzi. In addition, the Percent Effect in assay [6] is -0.399%; in assay [7] it was 19.9%; in the assay filed under Homo sapiens it was 2.38%; in [8], -97.8%; in assay [9], 8.33%; in assay [10] it was 13.6%. Besides, the Percent Effect in assay [11] was -5.92%.

Values taken from ChEMBL document CHEMBL3988442, “University of Dundee, Small-Polar-MMV Screening Library” (2021).
